Assay results reported in publication PMC5540273 (PLoS ONE, 2017).

Tests used:
Conditions in all cases: concentration: 1 μM, replicates: in singlicate; n = 1
CSNK1G1 = system: CSNK1G1
CSNK1G2 = system: CSNK1G2
CSNK1G3 = system: CSNK1G3
CSNK2A1 = system: CSNK2A1
CSNK2A2 = system: CSNK2A2
CTK = system: T1, CTK
T1 construct: gene MATK

DAPK1 = system: DAPK1
DAPK2 = system: DAPK2
DAPK3 = system: DAPK3
DCAMKL1 = system: T2, DCAMKL1
T2 construct: gene DCLK1

DCAMKL2 = system: T3, DCAMKL2
T3 construct: gene DCLK2

DCAMKL3 = system: T4, DCAMKL3
T4 construct: gene DCLK3

DDR1 = system: DDR1
DDR2 = system: DDR2
DLK = system: T5, DLK
T5 construct: gene MAP3K12

DMPK2 = system: T6, DMPK2
T6 construct: gene CDC42BPG

DMPK = system: DMPK
DRAK1 = system: T7, DRAK1
T7 construct: gene STK17A

DRAK2 = system: T8, DRAK2
T8 construct: gene STK17B

DYRK1A = system: DYRK1A
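Further: KINOMEscan kinase panel screen.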

Compound | %Inh (CSNK1G1) [%] | %Inh (CSNK1G2) [%] | %Inh (CSNK1G3) [%] | %Inh (CSNK2A1) [%] | %Inh (CSNK2A2) [%] | %Inh (CTK) [%] | %Inh (DAPK1) [%] | %Inh (DAPK2) [%] | %Inh (DAPK3) [%] | %Inh (DCAMKL1) [%] | %Inh (DCAMKL2) [%] | %Inh (DCAMKL3) [%] | %Inh (DDR1) [%] | %Inh (DDR2) [%] | %Inh (DLK) [%] | %Inh (DMPK2) [%] | %Inh (DMPK) [%] | %Inh (DRAK1) [%] | %Inh (DRAK2) [%] | %Inh (DYRK1A) [%]
Nc1ncc(-c2cccnc2)c2scc(-c3ccc4c(c3)CCN4C(=O)Cc3ccccc3)c12 [GSK683281] | 32 | 9 | 58 | 77 | 28 | 9 | 0 | 0 | 27 | 20 | 1 | 34 | 63 | 0 | 6 | 72 | 4 | 1 | 0 | 23
C[C@@H](Oc1cc(-n2cnc3cc(-c4ccnc(NCCS(C)(=O)=O)c4)ccc32)sc1C(N)=O)c1ccccc1Cl [GSK907232] | 13 | 0 | 14 | 16 | 37 | 5 | 64 | 12 | 17 | 26 | 1 | 0 | 0 | 0 | 12 | 0 | 0 | 0 | 4 | 31
COc1cccc(C2=C(Nc3ccc(Cl)c(C(=O)O)c3)C(=O)NC2=O)c1 [SB-390769] | 11 | 0 | 0 | 0 | 7 | 95.9 | 0 | 0 | 99.9 | 100 | 20 | 1 | 0 | 36 | 0 | 0 | 0 | 100 | 100 | 18
Cc1ccc(C(=O)Nc2ccc(Nc3ccnc4cc(-c5nccs5)ccc34)cc2O)cc1.Cl [GW494702] | 0 | 0 | 4 | 0 | 100 | 8 | 0 | 0 | 10 | 0 | 0 | 0 | 22 | 46 | 69 | 0 | 0 | 5 | 0 | 3
CCS(=O)(=O)c1ccc(OC)c(Nc2nccc(-c3c(-c4cccc(NC(=O)c5c(F)cccc5F)c4)nn4ncccc34)n2)c1 [GSK326180] | 15 | 4 | 15 | 0 | 0 | 0 | 9 | 0 | 9 | 3 | 0 | 1 | 90 | 8 | 0 | 78 | 0 | 0 | 1 | 12
COc1ccc(-c2coc3ccc(-c4nnc(SCc5ccc(OC)c(C(F)(F)F)c5)o4)cc23)cc1 | 0 | 24 | 0 | 22 | 24 | 10 | 15 | 0 | 0 | 38 | 8 | 0 | 2 | 0 | 0 | 0 | 0 | 0 | 0 | 0
O=C(Nc1n[nH]c2nc(-c3ccc(O)cc3)ccc12)C1CC1 [SB-710363] | 0 | 0 | 9 | 64 | 87 | 30 | 76 | 0 | 32 | 0 | 0 | 76 | 0 | 27 | 0 | 0 | 0 | 93.4 | 26 | 62
Fc1ccc(-c2ncn(C3CCNCC3)c2-c2ccnc(Oc3ccc(-c4ccccc4)cc3)n2)cc1 [SB-245391] | 30 | 78 | 49 | 0 | 7 | 37 | 14 | 5 | 22 | 10 | 3 | 18 | 2 | 10 | 7 | 86 | 5 | 0 | 15 | 0
Cl.NC(=O)c1cccc(Nc2nccc(Nc3ccc(Oc4c(Cl)cccc4Cl)c(Cl)c3)n2)c1 [GW659009] | 0 | 2 | 7 | 3 | 45 | 34 | 24 | 8 | 44 | 0 | 0 | 0 | 0 | 0 | 0 | 64 | 0 | 0 | 0 | 3
Cl.Cl.NCC(C(=O)Nc1cc(Br)c(-c2ccnc3[nH]ccc23)s1)c1ccccc1 (centres unmarked) [GSK1269851] | 0 | 4 | 35 | 79 | 73 | 7 | 0 | 0 | 15 | 9 | 3 | 0 | 0 | 0 | 4 | 0 | 27 | 98.8 | 0 | 50
